ADAM17 inh: inhibits human ADAM17. P78536. recombinant ADAM17, EDANS/DABCYL FRET peptide cleavage. inhibition, % at 6.95 µM. 0.83% of 370,000 active;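 active = inhibition above the mean of compounds lying between control limits plus 3 SD, set per campaign, cut at about 8.5% in these data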;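 note: 0% = DMSO-only wells as the low control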
PLCb3 inh: PLC-beta3 (human) inhibition, primary screen. Purified PLC-beta3, fluorogenic substrate, fluorescence. inhibition, % at 12.2 µM. Q01970. 0.18% of 370,000 active; in the data active = inhibition above about 11%;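 note: 0% = median of compound wells on plate and 100% = full blocker control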
ADAM10 inh: ADAM10 inhibition, QFRET primary screen; inhibition, % at 7 µM; recombinant ADAM10, EDANS/DABCYL FRET peptide cleavage, 3 h; 0.62% of 370,000 active;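 active = inhibition above a per-campaign cutoff equal to the mean of compounds falling between control-based bounds plus 3 SD, cut at about 20% in these data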;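 note: 0% = DMSO wells while the 100% control is not disclosed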
PLCg1 inh: blocks human PLC-gamma1 enzyme activity; P19174; purified PLC-gamma1, fluorogenic substrate, fluorescence; inhibition, % at 12.2 µM; 0.84% of 370,000 active; AID 720700; in the data active = inhibition above about 9.5%
proKLK7 act: proKLK7 (human) activation, primary screen; 0.9% of 370,000 active; P49862; activation, % at 7 µM; AID 652039; purified proKLK7, EDANS-DABCYL substrate fluorescence; 100% is mature enzyme control, 0% vehicle;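 active = activation above the mean of all tested compounds plus 3 SD, computed per campaign excluding outliers beyond control limits, cut at about 13% in these data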
Target sequence (P49862 whole entry, looked up): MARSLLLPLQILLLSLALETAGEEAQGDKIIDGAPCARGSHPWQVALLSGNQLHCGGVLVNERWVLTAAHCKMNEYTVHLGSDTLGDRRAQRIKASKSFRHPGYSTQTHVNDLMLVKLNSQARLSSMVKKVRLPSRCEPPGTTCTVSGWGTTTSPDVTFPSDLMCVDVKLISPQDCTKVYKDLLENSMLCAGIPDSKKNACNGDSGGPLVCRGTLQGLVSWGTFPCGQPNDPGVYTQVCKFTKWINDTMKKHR
HGIII-sPLA2 inh: Inhibits HGIII-sPLA2 liposome hydrolysis, primary screen; inhibition, % at 12.2 µM; QFRET BODIPY PC-A2 liposome hydrolysis, fluorescence; 0.56% of 370,000 active;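 active = inhibition above mean plus 3 SD of compounds lying within the high and low control bounds, cut at about 19% in these data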;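 note: 0% = median of test compound wells and 100% = no enzyme DMSO wells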
Numbers without * were called inactive; i = inactive; · = no result shown; ! = not active in a repeat. Rows were chosen to be rich in hits. Some 3.4% of all compounds tested hit in one or more screens of this group.

SMILES	ADAM17 inh	PLCb3 inh	ADAM10 inh	PLCg1 inh	proKLK7 act	HGIII-sPLA2 inh
COc1ccccc1NC(=O)NNC(=O)c1ccc2ccccc2c1	4	-7	6	0	0	-3
O=C(Nc1ccc(S(=O)(=O)N2CCOCC2)cc1)c1cc(-c2cc(Cl)ccc2O)n[nH]1	5	-5	27*	5	0	-24
CSc1ccc(CNC(=O)C2(C)CCCN(C(C)=O)C2)cc1 (stereo not drawn)	3	11*	3	4	0	16
COC(=O)C1CCN(C(=O)C2CC(=O)N(c3ccc(C)c(Cl)c3)C2)CC1 (stereo not drawn)	0	-7	0	2	0	-7
COc1cc(CNC(=O)CCCC(=O)c2ccccc2)cc(OC)c1OC	2	-1	2	9.9*	0	6
O=C(OCC(=O)N1CCc2ccccc21)c1ccccc1[N+](=O)[O-]	-7	-1	-8	1	0	2
O=C1SC(SC(=Nc2ccccc2)Nc2ccccc2)C(=O)N1c1ccccc1 (stereo not drawn)	7	14*	-1	0	0	-31
COc1ccc(S[C@]2(C(=O)N3CCCC3)CC(=O)N(P(=O)(OC)OC)[C@@H]2c2ccc(OC)cc2)cc1	5	0	-1	5	1	5
O=C(N[C@@H](Cc1cccnc1)C(=O)N1CCC[C@H]1C(=O)NC1CCCC1)c1ccc(Cl)c(Cl)c1	-4	1	-3	2	-1	-2
CC(=O)Nc1cccc(-c2ccnc3c2CC(C(=O)Nc2cccc(Oc4ccccc4)c2)O3)c1 (stereo not drawn)	7	-2	18	0	0	-40
COC(=O)NC(=S)N1CCOCC1	-2	0	5	4	0	6
C=CCNS(=O)(=O)c1cccc2cc(C(=O)O)c(O)cc12	-39	i	-159	i	27*	-10
Cc1cc(SCC(=O)N/N=C/c2ccc(O)c(O)c2O)c(C)cc1Br	2	-8	14	-6	1	32*
Cn1c(Cc2cccs2)nnc1SCC(=O)Nc1ccc2c(c1)OCCO2	1	1	-2	-1	0	1
COC(=O)C1=C(C)N(Cc2ccc(F)cc2)C(=S)NC1c1ccc(F)cc1 (stereo not drawn)	5	5	10	4	0	11
O=C(CCNC(=O)Cn1ccc2ccccc2c1=O)NCc1ccc(F)cc1Cl	-2	0	-5	3	0	0
N#Cc1[nH]nc2nc[nH]c(=O)c12	-1	1	-3	4	0	-3
COc1ccc(-c2ccnc3nc(N4CCOCC4)nn23)cc1	-439	i	i	i	44*	3
COc1ccc(OC)c(C(c2nnnn2CCc2ccccc2)N2CCN(c3ccccc3)CC2)c1 (stereo not drawn)	3	3	7	11*	0	1
O=C(CN1CCN(C2CCCCC2)CC1)c1c[nH]c2ccccc12	-6	1	-5	-3	0	6
Cc1ccc(C2N(C)c3ccccc3-c3nc4ccccc4n32)o1 (stereo not drawn)	i	i	i	i	10	-12
CCOCCCN(C)C1CCN(C(=O)c2oc3ccccc3c2NC(=O)c2ccc(F)cc2)CC1	-4	-14	-5	-4	0	2
COC(=O)C12C=C3CC(c4ccc(C)s4)=C3C(=O)N1Cc1[nH]c3ccccc3c1C2 (stereo not drawn)	-9	-72	-27	-54	-1	-4
CCOC(=O)c1oc2ccc(CNC(C)(C)C)c(Cl)c2c1C	2	6	8	12*	-1	-6
NC(=O)c1ccsc1NC(=O)c1coc2ccccc2c1=O	-1	-1	0	-1	0	9
SMILES	ADAM17 inh	PLCb3 inh	ADAM10 inh	PLCg1 inh	proKLK7 act	HGIII-sPLA2 inh
COc1cccc(C(=O)n2ccc3ccc(-c4ccc5ccn(C(=O)c6cccc(OC)c6)c5c4)cc32)c1	-1	-15	-4	-11	-9	-5
Cc1cnc(CNC(=O)c2csc(COCCO)n2)cn1	0	0	-3	3	0	3
c1ccc(N=NC2=NN(c3ccccc3)CS2)cc1	2	-6	-3	1	1	30*
CN(C)S(=O)(=O)c1cccc(-c2nnc(SCCNCCO)n2-c2ccc(F)cc2)c1	1	14*	6	14*	0	0
CC(C)C[C@@H](CN1CCC[C@@H]1CN1C(=O)C(=O)NC[C@@H]1Cc1ccccc1)N1C[C@H](Cc2ccccc2)N(CC2CCCCCC2)C(=O)C1=O	6	13*	4	4	0	3
Cc1ccc2oc(-c3ccco3)cc(=O)c2c1	-274	-83	i	-50	12	-1
CCn1cnc2sc(C(=O)O)c(C)c2c1=O	-4	-1	-3	-1	0	0
CCCNC(=O)C(=O)Nc1ccc(N(C)C)cc1	7	8	10	11*	0	16
CCCCOc1ccc2c(c1)/C(=C(\C(Cl)=C(Cl)Cl)[N+](=O)[O-])N2	-20	-124	-49	-100	-4	-2
CCN1CCN(C(=O)c2cnn3c(C(F)F)cc(-c4ccc(C)cc4)nc23)CC1	-36	-382	-129	-298	13*	1
CC(Nc1nc(-c2ccc(Cl)cc2)cs1)c1nc2cc(Cl)c(N3CCCCC3)cc2n1CCOCCO (stereo not drawn)	7	0	22*	-4	0	-12
Oc1c(Br)cc(Br)cc1/C=N/NC(=S)N[C@H]1CC2C=CC1C2 (stereo partly drawn)	-7	-274	-32	-193	-42	45*
COc1ccc(NC(=O)COc2cccc(-n3cnnn3)c2)cc1Cl	-1	1	-10	3	-1	8
COc1cccc(C(O)c2nc(-c3cccc(C(F)(F)F)c3)cs2)c1 (stereo not drawn)	5	-3	19	-3	0	-17
Cc1ccc([N+](=O)[O-])cc1N(CC(=O)Nc1ccc(S(=O)(=O)Nc2cccc(C(F)(F)F)c2)cc1)S(C)(=O)=O	25*	2	49*	9.9*	0	-93
COc1ccc(N=C2CC(C)(C)CC(=O)/C2=C(/O)c2ccccc2)cc1	-3	2	-7	1	-1	-4
Cc1ccccc1C(=O)Nc1cccc(NC(=S)NC(=O)c2cccs2)c1	8	4	11	1	0	5
COC(=O)c1cccc(NC(=O)c2ccc[n+]([O-])c2)c1	5	0	9	11*	0	-1
COC(=O)[C@@H]1C[C@@H](c2ccccc2)[C@H](C)C1(C)C	-4	6	3	9.7*	0	14
CC(C)(C)OC(=O)NCCCCCNC(=O)c1nc[nH]c1C(=O)NCc1ccc(CNC(=O)OC(C)(C)C)cc1	12*	2	23*	2	0	-27

From PubChem
